The structures appear in SMILES notation.

In the supplement of paper PMC4723716 one finds viability index data, which are given here for 18 molecules.

For the experiment, the system named is Plasmodium falciparum NF54 gametocytes. Kind of experiment: viability index relative to DMSO control (fraction); higher = less gametocyte killing. The note with it: gametocyte stage: Stage II viability index; 12.5 µM; incubation time: 72 h. In a few lines:
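P. falciparum NF54 gametocytes of each stage (I–V), in serum-containing medium (0.50% gametocytemia, 1.25% hematocrit, 40 µl), were incubated with compound at 12.5 µM in 384-well plates for 72 hr at 37°C under low oxygen. Wells received 5 µl of 5 µM MitoTracker Red CMXRos for 20 min. Then 5 µl was moved into 40 µl of 500 nM dye in serum-free medium and imaged after 30 min (three fields). The viability index was the gametocyte particle count divided by the plate mean of DMSO wells.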
Turning to `COc1ccc(CCn2c(=N)c(C(=O)NCc3cccnc3)cc3c(=O)n4cccc(C)c4nc32)cc1`, the viability index came out at 0.611.
Then `CCOc1cc2c(cc1OCC)C(c1cc(Cl)ccc1O)NCC2` (stereo not drawn), with 0.0883; and `CCC(=O)Nc1nnc(Cc2ccc(OC)c(OC)c2)s1`, with 0.965; and `CC1=C(CC(=O)c2cccc([N+](=O)[O-])c2)C(=O)c2ccccc2C1=O`, with 0.00167.
`Cc1cc(N(C)C)nc(Nc2ccc(NC(=O)Nc3ccccc3)cc2)n1` registered a viability index of 0.0266.
Consider `O=C(Nc1nc(-c2ccccn2)cs1)c1ccccc1Br`, for which the viability index was 0.13.
In turn, `FC(F)(F)c1ccc(Nc2nnnc3ccccc23)cc1` showed a viability index of 0.736.
Then `COc1ccc(-c2cc3c(SCC(=O)Nc4cc(C(F)(F)F)ccc4Cl)nccn3n2)cc1`, with 0.886.
The value for `COc1ccc(C(=O)NC(c2ccccc2Cl)c2cc(Cl)c3cccnc3c2O)cc1` (stereo not drawn) was 0.0824.
The value for `COc1ccc2c(c1OC)C(=O)N1c3ccccc3N=C(c3ccc(C)cc3)CC21` (stereo not drawn) was 0.674; that for `Cc1ccc(C)c(-c2csc(Nc3ccc(C)c(C)c3)n2)c1` was 0.815; that for `COc1ccc(C2N(C)c3ccccc3N2C)cc1` was 0.93.
As to `CCOC(=O)C1=C(c2ccccc2)N=c2sc(=Cc3cc(C)n(-c4ccc(F)cc4)c3C)c(=O)n2C1c1cccc(OC)c1OC` (stereo not drawn), the viability index is 0.787.
Turning to `COc1ccc(C(=O)C2CC2c2ccc(Cl)cc2)cc1` (stereo not drawn), the viability index is 0.968.
Molecule `Cc1ccc(CSCc2ccc(C(=O)NC3CC3)o2)cc1` came in with a viability index of 0.965.
The value for `CCOc1ccc2c(c1)CN(Cc1ccc(Cl)cc1)CO2` was 0.129; that for `CCOc1ccccc1NC(=O)CN1CCN(C(=O)c2ccco2)CC1` was 1; that for `COc1cc2cc(C(=O)Nc3ccccc3)c(N)nc2cc1OC` was 0.434.
